Assay results published in the supplement of paper PMC10849652.
Targets with a hit are over-represented here; the source holds about 7,900 in all. About 0.6% of all pairs of compound and target were hits.

Key:
Test in all cases: log2 fold change, soluble protein after heating vs DMSO (PISA); higher = thermal stabilisation; K562 cells, 10 uM, 30 min; active = over 0.2 and 3.5 SD of the protein, either way, in both replicates (recomputed)
erlotinib = compound: C#Cc1cccc(Nc2ncnc3cc(OCCOC)c(OCCOC)cc23)c1 [erlotinib]
Summary of the method: (§1)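 For each measurement, 10 μM compound was applied for 30 min to K562 cells at 2×10^6 cells/mL. Aliquots were heated for 3 min across 48°C-58°C, pooled, and extracted in PBS with 0.5% NP-40 at 4°C; the supernatant after 21,000xg for 90 min was soluble protein. This was quantified by TMTpro 16plex LC-MS/MS with channel sums equalised, and thermal stability was reported relative to control samples from duplicates, on a log2 fold-change scale.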

[1] = compound: C/C(=N\NC(=O)C1=CC(=CC=C1)S(=O)(=O)N2CCOCC2)/C3=C(C=CC(=C3)Cl)O
Summary of the method: as §1

[2] = compound: C1=CC(=C(C=C1Cl)C2=NC3=NC=CN=C3C(=N2)NC4=CC=NC=C4)F
Summary of the method: as §1

[3] = compound: C1=CC(=CC=C1C2=NC3=C(N2)C=C(C=C3)C(=O)N)OC4=CC=C(C=C4)Cl
Summary of the method: as §1

[4] = compound: C1=CC2=C(C=CC(=C2)/C=C\3/C(=O)NC(=NCC4=CC=CS4)S3)N=C1
Summary of the method: as §1

[5] = compound: C1=CC2=NC=CN=C2C=C1/C=C/3\C(=O)NC(=O)S3
Summary of the method: as §1

[6] = compound: C1=CC=C(C=C1)C2=NC(=C(N2)C3=CC=NC=C3)C4=CC(=C(C=C4)Cl)O
Summary of the method: as §1

[7] = compound: C1=CC=C2C(=C1)C3=NNC4=CC=CC(=C43)C2=O
Summary of the method: as §1

IRAK-1-4 Inhibitor I = compound: C1COCCN1CCN2C3=CC=CC=C3N=C2NC(=O)C4=CC(=CC=C4)[N+](=O)[O-] [IRAK-1-4 Inhibitor I]
Summary of the method: as §1

ibrutinib = compound: C=CC(=O)N1CCC[C@@H](n2nc(-c3ccc(Oc4ccccc4)cc3)c3c(N)ncnc32)C1 [ibrutinib]
Summary of the method: as §1

[8] = compound: CC(=O)c1cnc2ccc(-c3cc(Cl)c(O)c(Cl)c3)nc2c1N[C@H]1CC[C@H](CN(C)C)CC1
Summary of the method: as §1

ralimetinib = compound: CC(C)(C)Cn1c(N)nc2ccc(-c3[nH]c(C(C)(C)C)nc3-c3ccc(F)cc3)nc21 [ralimetinib]
Summary of the method: as §1

[9] = compound: CC(C)(O)CC(=O)NCCn1ccc2ncnc(Nc3ccc(Oc4cccc(C(F)(F)F)c4)c(Cl)c3)c21
Summary of the method: as §1

[10] = compound: CC(C)C1=C2N=C(C=C(N2N=C1)NCC3=CC=CC=C3)NCCCCCCN
Summary of the method: as §1

[11] = compound: CC(C)C[C@@H](C=O)NC(=O)[C@H](CC(C)C)NC(=O)[C@H](CC(C)C)NC(=O)OCc1ccccc1
Summary of the method: as §1

pinometostat = compound: CC(C)N(C[C@H]1O[C@@H](n2cnc3c(N)ncnc32)[C@H](O)[C@@H]1O)[C@H]1C[C@@H](CCc2nc3cc(C(C)(C)C)ccc3[nH]2)C1 [pinometostat]
Summary of the method: as §1

[12] = compound: CC1=C(C(CC(=O)N1)C2=CC=C(C=C2)C(F)(F)F)C(=O)NC3=C(C=C4C(=C3)C=NN4)F
Summary of the method: as §1

[13] = compound: C1CCN(C1)C(=O)NC2=CC=CC(=C2)NC3=NC=C(C(=N3)NCCC4=CN=CN4)Br
Summary of the method: as §1

[14] = compound: C1CN(CCC1(CC2=CC=C(C=C2)Cl)N)C3=NC=NC4=C3C=CN4
Summary of the method: as §1

[15] = compound: CC1=C(C2=C(C=C1)C(=O)C3=CC=CC=C3N2CCCN)C
Summary of the method: as §1

Measured: log2 fold change

CDK2AP2 (UniProt O75956)
Chain of UniProt O75956 (O75956 whole entry, looked up): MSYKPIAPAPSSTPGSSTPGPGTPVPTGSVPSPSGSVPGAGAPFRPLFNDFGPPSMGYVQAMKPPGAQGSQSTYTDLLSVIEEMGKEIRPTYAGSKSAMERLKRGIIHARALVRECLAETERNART
inactive: erlotinib -0.142 | [1] -0.007 | [2] 0.037 | [3] 0.043 | [4] 0.063 | [5] 0.103 | [6] 0.007 | [7] 0 | IRAK-1-4 Inhibitor I -0.087 | ibrutinib 0.011 | [8] 0.094 | ralimetinib 0 | [9] -0.077 | [10] 0.258 | pinometostat -0.135 | [12] 0.03
active: [11] -0.438

CMTM3 (UniProt Q96MX0)
Chain of UniProt Q96MX0 (Q96MX0 whole entry, looked up): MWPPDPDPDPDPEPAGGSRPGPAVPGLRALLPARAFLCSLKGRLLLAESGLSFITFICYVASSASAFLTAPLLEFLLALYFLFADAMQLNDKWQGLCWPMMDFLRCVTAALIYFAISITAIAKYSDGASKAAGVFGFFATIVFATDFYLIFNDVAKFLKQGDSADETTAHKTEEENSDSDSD
inactive: erlotinib 0.032 | [1] -0.055 | [2] 0.166 | [3] -0.044 | [4] 0.034 | [5] 0.066 | [7] -0.007 | [13] 0.002 | [14] 0.051 | IRAK-1-4 Inhibitor I 0.021 | ibrutinib 0.014 | [8] 0.003 | [9] -0.108 | [10] 0.068 | pinometostat 0 | [12] 0.12 | [15] -0.062

CDC25B isoform 4 (UniProt P30305)
inactive: erlotinib -0.031 | [1] 0.117 | [2] 0.036 | [3] 0.044 | [4] -0.062 | [5] 0.131 | [6] -0.007 | [7] -0.047 | IRAK-1-4 Inhibitor I 0.068 | ibrutinib 0.037 | [8] -0.302 | ralimetinib 0.079 | [9] -0.049 | [10] 0.021 | [11] -0.02 | pinometostat 0.007 | [12] 0.155

CLPTM1L (UniProt Q96KA5)
active: [10] -0.281
inactive: erlotinib 0.011 | [1] 0.04 | [2] -0.029 | [3] 0.063 | [4] 0.032 | [5] 0.018 | [6] -0.002 | [7] -0.037 | [13] -0.022 | [14] 0.017 | IRAK-1-4 Inhibitor I 0.051 | [8] -0.033 | ralimetinib -0.05 | [9] -0.069 | [11] 0.006 | pinometostat 0.023 | [12] 0.042 | [15] 0.033

CNN3 (UniProt Q15417)
Chain of UniProt Q15417 (Q15417 whole entry, looked up): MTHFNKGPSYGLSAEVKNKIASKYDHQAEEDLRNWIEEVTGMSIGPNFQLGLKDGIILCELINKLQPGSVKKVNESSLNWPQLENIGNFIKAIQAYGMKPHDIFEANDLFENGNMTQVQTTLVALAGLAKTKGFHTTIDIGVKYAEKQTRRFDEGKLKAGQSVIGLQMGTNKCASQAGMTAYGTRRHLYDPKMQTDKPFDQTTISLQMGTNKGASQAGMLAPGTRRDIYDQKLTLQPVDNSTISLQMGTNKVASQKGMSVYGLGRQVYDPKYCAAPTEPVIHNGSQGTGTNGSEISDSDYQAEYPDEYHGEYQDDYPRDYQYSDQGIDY
inactive: erlotinib 0.013 | [1] 0.158 | [2] 0.064 | [3] -0.088 | [4] 0.054 | [5] 0.056 | [7] 0.016 | [13] 0.041 | [14] -0.116 | ibrutinib -0.067 | [8] -0.007 | [9] -0.138 | [10] -0.17 | [12] 0.058 | [15] 0.012

CLN5 (UniProt O75503)
inactive: erlotinib 0.146 | [1] -0.049 | [2] 0.063 | [3] 0.103 | [4] 0.023 | [5] 0.016 | [7] 0.15 | [13] -0.02 | [14] -0.285 | IRAK-1-4 Inhibitor I 0.023 | [8] -0.03 | [9] 0.001 | [10] -0.62 | pinometostat -0.062 | [12] -0.039 | [15] -0.028

CLUH, A0A494C0R8
inactive: erlotinib -0.008 | [1] -0.081 | [2] 0.253 | [3] -0.107 | [4] 0.127 | [5] 0.235 | [6] -0.081 | [7] 0.03 | [13] 0.07 | [14] 0.05 | IRAK-1-4 Inhibitor I -0.016 | ralimetinib -0.125 | [9] -0.231 | [10] -0.257 | [11] 0.199 | pinometostat -0.044 | [12] -0.058 | [15] 0.046
active: [8] 0.508

CHAF1A (UniProt Q13111)
inactive: erlotinib -0.046 | [1] -0.014 | [2] -0.121 | [3] 0.053 | [4] 0.027 | [5] 0.135 | [6] -0.047 | [7] -0.114 | IRAK-1-4 Inhibitor I 0 | ibrutinib -0.143 | [8] -0.118 | ralimetinib 0.056 | [9] 0.067 | [10] -0.066 | [11] 0.08 | pinometostat -0.028 | [12] -0.042

CNOT4 isoform 9 (UniProt O95628)
Chain of UniProt O95628 (O95628 whole entry, looked up): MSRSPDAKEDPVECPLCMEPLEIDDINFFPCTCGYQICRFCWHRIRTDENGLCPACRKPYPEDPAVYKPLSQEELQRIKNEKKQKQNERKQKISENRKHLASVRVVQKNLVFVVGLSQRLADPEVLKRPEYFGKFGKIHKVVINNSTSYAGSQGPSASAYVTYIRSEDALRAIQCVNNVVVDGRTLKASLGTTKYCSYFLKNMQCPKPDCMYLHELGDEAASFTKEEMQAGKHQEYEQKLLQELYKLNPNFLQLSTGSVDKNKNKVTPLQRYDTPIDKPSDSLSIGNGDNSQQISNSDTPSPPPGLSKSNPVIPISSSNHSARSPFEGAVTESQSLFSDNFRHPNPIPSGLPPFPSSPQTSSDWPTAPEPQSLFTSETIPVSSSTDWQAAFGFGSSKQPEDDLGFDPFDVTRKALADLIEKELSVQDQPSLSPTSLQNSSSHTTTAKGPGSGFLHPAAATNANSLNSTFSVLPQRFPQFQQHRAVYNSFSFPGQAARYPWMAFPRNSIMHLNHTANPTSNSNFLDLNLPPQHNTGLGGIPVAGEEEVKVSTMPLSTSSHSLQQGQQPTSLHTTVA
inactive: erlotinib -0.011 | [1] -0.022 | [3] 0.047 | [4] 0.089 | [5] 0.018 | [6] 0.053 | [7] 0.245 | [13] 0.175 | [14] 0.455 | IRAK-1-4 Inhibitor I 0.09 | ibrutinib 0.089 | [8] 0.189 | ralimetinib 0.128 | [10] -0.068 | [11] 0.015 | pinometostat -0.028 | [12] -0.024 | [15] 0.202

C6orf120 (UniProt Q7Z4R8)
Chain of UniProt Q7Z4R8 (Q7Z4R8 whole entry, looked up): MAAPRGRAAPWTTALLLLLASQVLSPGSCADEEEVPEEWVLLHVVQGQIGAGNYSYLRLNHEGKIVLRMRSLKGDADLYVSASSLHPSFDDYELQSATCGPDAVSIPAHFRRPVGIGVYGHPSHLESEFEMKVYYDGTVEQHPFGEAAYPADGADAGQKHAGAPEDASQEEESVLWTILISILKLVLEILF
inactive: erlotinib -0.2 | [3] 0.134 | [5] -0.003 | [6] -0.009 | [13] 0.005 | [14] 0.028 | IRAK-1-4 Inhibitor I 0.116 | ibrutinib -0.003 | ralimetinib 0.015 | [10] -0.19 | [11] -0.003 | pinometostat -0.023 | [12] 0.062 | [15] 0.002

COMMD1 (UniProt Q8N668)
Chain of UniProt Q8N668 (Q8N668 whole entry, looked up): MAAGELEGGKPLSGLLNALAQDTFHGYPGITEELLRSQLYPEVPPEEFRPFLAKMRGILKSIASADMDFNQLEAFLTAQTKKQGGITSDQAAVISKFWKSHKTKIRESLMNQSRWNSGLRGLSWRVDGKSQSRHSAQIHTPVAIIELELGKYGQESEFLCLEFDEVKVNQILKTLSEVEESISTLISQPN
inactive: erlotinib -0.136 | [2] -0.241 | [3] 0.15 | [5] -0.088 | [6] 0.066 | [13] 0.037 | [14] -0.083 | IRAK-1-4 Inhibitor I -0.033 | ibrutinib -0.083 | ralimetinib 0.036 | [9] 0.06 | [10] -0.177 | [11] 0.19 | pinometostat 0.046 | [12] 0.027 | [15] 0.006

CCNT2 (UniProt O60583)
Chain of UniProt O60583 (O60583 whole entry, looked up): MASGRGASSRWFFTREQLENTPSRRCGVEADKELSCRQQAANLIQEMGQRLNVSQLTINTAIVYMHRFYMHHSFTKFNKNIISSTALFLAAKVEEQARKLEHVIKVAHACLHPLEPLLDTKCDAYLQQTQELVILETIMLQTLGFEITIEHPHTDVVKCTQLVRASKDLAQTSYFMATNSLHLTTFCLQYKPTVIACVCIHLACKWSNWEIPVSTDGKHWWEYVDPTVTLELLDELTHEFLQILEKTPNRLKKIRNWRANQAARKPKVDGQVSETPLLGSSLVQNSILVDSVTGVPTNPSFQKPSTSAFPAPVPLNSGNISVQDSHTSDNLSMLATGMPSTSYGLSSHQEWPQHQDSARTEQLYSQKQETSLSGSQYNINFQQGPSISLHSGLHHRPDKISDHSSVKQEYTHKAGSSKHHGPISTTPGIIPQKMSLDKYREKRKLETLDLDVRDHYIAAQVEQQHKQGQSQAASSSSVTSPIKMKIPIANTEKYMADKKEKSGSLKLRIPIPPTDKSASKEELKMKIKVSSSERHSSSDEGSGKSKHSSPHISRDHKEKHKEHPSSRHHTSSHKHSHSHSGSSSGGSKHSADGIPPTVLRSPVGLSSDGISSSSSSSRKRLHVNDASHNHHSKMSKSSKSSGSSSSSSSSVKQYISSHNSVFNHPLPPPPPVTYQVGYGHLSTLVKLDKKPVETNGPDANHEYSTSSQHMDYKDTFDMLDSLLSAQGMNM
inactive: [1] 0 | [2] -0.105 | [4] -0.029 | [6] -0.025 | [7] -0.08 | [13] -0.176 | [14] -0.027 | ralimetinib 0.191 | [9] 0.059 | [11] 0.116 | [12] 0.011 | [15] -0.062
active: [8] -0.797

CASP9 (UniProt P55211)
Chain of UniProt P55211 (P55211 whole entry, looked up): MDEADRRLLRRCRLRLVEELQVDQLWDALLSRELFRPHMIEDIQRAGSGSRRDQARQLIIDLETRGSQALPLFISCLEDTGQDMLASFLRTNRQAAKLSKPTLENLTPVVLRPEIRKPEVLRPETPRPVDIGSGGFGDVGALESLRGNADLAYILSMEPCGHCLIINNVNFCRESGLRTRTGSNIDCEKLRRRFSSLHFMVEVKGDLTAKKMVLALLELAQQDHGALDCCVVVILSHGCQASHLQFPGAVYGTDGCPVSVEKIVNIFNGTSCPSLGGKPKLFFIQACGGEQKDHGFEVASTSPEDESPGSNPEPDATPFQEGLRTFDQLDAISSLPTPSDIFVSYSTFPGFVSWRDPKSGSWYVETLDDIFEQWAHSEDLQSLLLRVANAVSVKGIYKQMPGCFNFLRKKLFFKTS
inactive: [1] 0.059 | [2] -0.016 | [4] -0.049 | [6] -0.02 | [7] 0.048 | [13] -0.054 | [14] -0.218 | IRAK-1-4 Inhibitor I 0.03 | [8] -0.096 | ralimetinib 0.008 | [9] -0.043 | [11] 0.053 | pinometostat 0.03 | [12] -0.071 | [15] -0.206

CRTC3 (UniProt Q6UUV7)
Chain of UniProt Q6UUV7 (Q6UUV7 whole entry, looked up): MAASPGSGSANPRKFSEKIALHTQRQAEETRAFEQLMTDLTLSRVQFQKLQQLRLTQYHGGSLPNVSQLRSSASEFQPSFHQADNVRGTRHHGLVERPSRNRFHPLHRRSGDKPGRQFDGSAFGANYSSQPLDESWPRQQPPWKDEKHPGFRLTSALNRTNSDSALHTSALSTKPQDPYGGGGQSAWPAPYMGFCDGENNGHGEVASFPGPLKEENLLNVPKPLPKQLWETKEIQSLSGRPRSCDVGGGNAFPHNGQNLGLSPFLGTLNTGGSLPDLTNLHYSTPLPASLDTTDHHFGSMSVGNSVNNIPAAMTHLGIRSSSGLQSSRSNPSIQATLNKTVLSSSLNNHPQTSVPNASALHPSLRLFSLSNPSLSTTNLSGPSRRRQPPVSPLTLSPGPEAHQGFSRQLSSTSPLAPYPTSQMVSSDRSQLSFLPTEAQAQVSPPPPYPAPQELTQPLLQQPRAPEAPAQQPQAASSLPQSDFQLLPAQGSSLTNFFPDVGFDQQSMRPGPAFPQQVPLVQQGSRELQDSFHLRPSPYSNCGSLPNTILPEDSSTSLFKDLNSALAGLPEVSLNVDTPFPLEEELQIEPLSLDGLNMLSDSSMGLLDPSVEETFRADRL
inactive: [2] 0.04 | [5] 0.094 | [6] -0.146 | [13] 0.02 | [14] 0.075 | ibrutinib -0.035 | ralimetinib 0.048 | [9] -0.104 | [11] 0.042 | [15] 0

CRMP1 isoform 2 (UniProt Q14194)
Chain of UniProt Q14194 (Q14194 whole entry, looked up): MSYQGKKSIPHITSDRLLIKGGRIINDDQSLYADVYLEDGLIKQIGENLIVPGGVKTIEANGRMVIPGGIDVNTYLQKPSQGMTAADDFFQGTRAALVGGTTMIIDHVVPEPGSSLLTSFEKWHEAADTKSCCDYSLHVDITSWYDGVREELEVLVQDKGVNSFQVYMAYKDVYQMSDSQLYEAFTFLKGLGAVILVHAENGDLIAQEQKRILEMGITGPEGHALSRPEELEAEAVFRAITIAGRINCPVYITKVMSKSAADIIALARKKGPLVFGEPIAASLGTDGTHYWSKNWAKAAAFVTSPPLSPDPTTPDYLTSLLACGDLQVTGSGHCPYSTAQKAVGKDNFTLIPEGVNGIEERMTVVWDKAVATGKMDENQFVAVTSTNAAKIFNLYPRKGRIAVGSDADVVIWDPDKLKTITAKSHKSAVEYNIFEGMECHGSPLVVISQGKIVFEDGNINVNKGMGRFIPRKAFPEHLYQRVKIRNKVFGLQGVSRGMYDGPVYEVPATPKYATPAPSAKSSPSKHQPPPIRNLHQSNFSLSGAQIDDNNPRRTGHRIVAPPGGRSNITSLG
inactive: erlotinib -0.1 | [1] -0.273 | [3] 0.009 | [4] 0.101 | [5] -0.011 | [7] -0.037 | [13] 0.088 | [14] -0.014 | ibrutinib 0.038 | [8] -0.224 | [10] 0.124 | [12] 0.196 | [15] 0.181

CA1 (UniProt E5RIF9)
inactive: [2] 0.096 | [5] 0.135 | [13] 0.014 | [14] -0.453 | ibrutinib 0.161 | [9] -0.052 | [15] -0.02

CAD (UniProt H7BZB3)
inactive: [1] -0.061 | [4] 0.242 | [7] -0.058 | [8] -0.322

CS (UniProt F8VU34)
inactive: [5] 0.06 | ibrutinib -0.137

CCDC57 (UniProt Q2TAC2)
inactive: erlotinib 0.044 | [2] 0.031 | [3] -0.051 | [5] -0.021 | [6] 0.003 | [13] 0.012 | [14] 0.026 | IRAK-1-4 Inhibitor I 0.067 | ibrutinib -0.021 | ralimetinib 0.005 | [9] -0.007 | [10] 0.041 | [11] 0.05 | pinometostat -0.04 | [12] 0.042 | [15] 0.012

CHPT1 (UniProt Q8WUD6)
Chain of UniProt Q8WUD6 (Q8WUD6 whole entry, looked up): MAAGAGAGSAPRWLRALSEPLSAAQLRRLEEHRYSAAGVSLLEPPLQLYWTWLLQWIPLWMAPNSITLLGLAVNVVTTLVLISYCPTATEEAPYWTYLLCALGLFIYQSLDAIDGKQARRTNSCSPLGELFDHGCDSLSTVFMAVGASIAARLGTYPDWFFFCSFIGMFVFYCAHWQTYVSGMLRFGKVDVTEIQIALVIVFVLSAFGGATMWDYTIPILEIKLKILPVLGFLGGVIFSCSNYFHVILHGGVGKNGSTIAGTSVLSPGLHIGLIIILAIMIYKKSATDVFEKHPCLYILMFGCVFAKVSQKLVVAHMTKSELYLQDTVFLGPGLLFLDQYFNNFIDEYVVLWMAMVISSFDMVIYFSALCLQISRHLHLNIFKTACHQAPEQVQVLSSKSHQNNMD
inactive: [1] 0.181 | [2] 0.24 | [4] 0.078 | [6] 0 | [7] -0.024 | [13] -0.004 | [14] 0.01 | [8] 0.023 | ralimetinib -0.132 | [9] 0.223 | [11] -0.002 | [12] 0.26 | [15] 0.044

CFAP58 (UniProt Q5T655)
inactive: [6] 0.047 | ralimetinib -0.04 | [11] -0.035

CASK (UniProt O14936)
inactive: erlotinib -0.018 | [1] -0.07 | [3] 0.01 | [4] 0.038 | [7] -0.136 | IRAK-1-4 Inhibitor I 0.036 | [10] 0.177 | pinometostat 0.081
active: [8] -0.483

CCM2 isoform 2 (UniProt Q9BSQ5)
Chain of UniProt Q9BSQ5 (Q9BSQ5 whole entry, looked up): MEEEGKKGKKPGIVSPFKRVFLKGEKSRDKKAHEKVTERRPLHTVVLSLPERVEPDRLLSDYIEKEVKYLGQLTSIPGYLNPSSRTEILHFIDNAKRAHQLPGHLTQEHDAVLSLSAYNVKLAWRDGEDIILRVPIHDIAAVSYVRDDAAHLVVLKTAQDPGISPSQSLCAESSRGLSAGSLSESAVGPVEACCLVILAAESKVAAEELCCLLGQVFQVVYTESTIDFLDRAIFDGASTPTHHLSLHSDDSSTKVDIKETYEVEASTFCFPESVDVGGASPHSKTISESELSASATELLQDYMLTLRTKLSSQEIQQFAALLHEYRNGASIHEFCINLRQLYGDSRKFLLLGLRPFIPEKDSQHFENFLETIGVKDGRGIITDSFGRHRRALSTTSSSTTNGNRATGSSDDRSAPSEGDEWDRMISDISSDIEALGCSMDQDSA
inactive: erlotinib 0.142 | [2] -0.042 | [3] 0.035 | [5] 0.083 | [6] 0.013 | [13] 0.09 | [14] 0.16 | IRAK-1-4 Inhibitor I 0.027 | ibrutinib -0.004 | ralimetinib 0.04 | [9] 0.027 | [10] -0.085 | [11] 0.009 | pinometostat 0.056 | [15] -0.013

CKS2 (UniProt P33552)
Chain of UniProt P33552 (P33552 whole entry, looked up): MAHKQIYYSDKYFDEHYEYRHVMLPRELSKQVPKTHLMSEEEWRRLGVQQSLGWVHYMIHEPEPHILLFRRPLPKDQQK
inactive: [1] 0.125 | [4] 0.116 | [5] -0.001 | [7] -0.032 | [13] 0.022 | [14] 0.02 | ibrutinib -0.087 | [8] -0.168 | [12] 0.047 | [15] -0.058

CSNK1A1 isoform 3 (UniProt P48729)
inactive: [5] 0.111 | ibrutinib 0.029
